The panel holds about 83,000 compounds, 20% with a hit somewhere; the sample as a whole holds those more often.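 Note: values are percent growth. 100 is the growth of untreated cells, values between 100 and 0 indicate rising inhibition; between -100 and 0 indicates cell death.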 Values without a mark were called inactive. Activity calls are given as the source filed them. The calls were made as follows: active = growth percent below 10; inactive = the rest.
The compounds below were run on MOLT-4 leukemia (assay: NCI-60 one-dose screen, 48 h (100 = growth as untreated, 0 = no growth, -100 = all killed)). Settings: 10 µM unless noted.
In the case of COc1ccccc1/C=C/C1=C(C)CCC(c2ccccc2OC)C1C (stereo not given), the growth is reported as 4.37% (active).
COc1cc(OCc2cccc(-c3ccc4c(c3)OCCO4)c2C)cc(OC)c1C=O gave a growth of 56.4%.
For COc1ccccc1-c1nc2ccc3[nH]ncc3c2c2c1CCCC2, the growth was 42.6%.
With CC(=O)OCCOc1cc(Cl)c(Cl)cc1Cl the growth was 107%.
Work on CC1(C)CC(=O)C2=C(C1)OC(C(=O)c1ccccc1)C2c1cccc(Oc2ccccc2)c1 (stereo not given) yielded a growth of 12.2%.
CC1OC(C(=O)N2CCN(CCO)CC2)CC1COC1CCCCC1 (stereo not given) gave a growth of 97.1% [50 µM].
COc1ccccc1NC(=O)n1c(=O)cc(C)c2ccc(O)cc21 gave a growth of 103%.
With COc1ccc2c(c1)C(c1c[nH]c3ccccc13)(c1c[nH]c3ccccc13)CCO2 the growth was 8.7% (active).
CC(C)(C)n1cc(-c2ccnc(NCCNS(=O)(=O)c3cccc4ccccc34)c2)c(-c2cccc(O)c2)n1 gave a growth of 53.4%.
COc1cc(C2=Nc3c(N)nc(N)nc3NC(c3cccc(Nc4ccnc5cc(C(F)(F)F)ccc45)c3)C2)cc(OC)c1OC (stereo not given) showed a growth of 19.2%.
For Nc1nc(=O)n([C@H]2CC=C(CO)O2)cc1F, the growth was 90.5%.
Work on CS(=O)(=O)c1ccc(/C(=N/NC(N)=S)c2ccc(F)cc2)cc1 yielded a growth of 103%.
Compound O=c1n(C2OC(CO)C(O)C2O)ccc2nccn12 (stereo not given) has a growth of 97.9%.
For Cc1c(N2CCCCC2)[nH]c2ccccc12, the growth was 110%.
Work on O=C1CCc2c(sc3[nH]c(=S)n(-c4cc(C(F)(F)F)cc(C(F)(F)F)c4)c(=O)c23)C1 yielded a growth of 11%.
Nc1nc(N)c2c(n1)NC(c1ccc3c(c1)OCO3)CC(c1cccc(Nc3ccncc3)c1)=N2 (stereo not given) showed a growth of 71.2%.
CCCCCCCC/C=C\CCCCCCCCOc1ccc(CC(=O)NCC[N+]2(C)CCCC2)cc1 showed a growth of 68.4%.
With Cn1cc(-c2csc(-c3cn(CCO)c4ccc(F)cc34)n2)c2cccnc21 the growth was 46.7%.
Work on CCOC(=O)C1=CCC(n2cc(F)c(=O)[nH]c2=O)O1 (stereo not given) yielded a growth of 92.9%.
For CC1(C)CC[C@]2(CO)CC[C@]3(C)C(=CC[C@@H]4[C@@]5(C)CCNCC(C)(C)[C@@H]5CC[C@]43C)[C@@H]2C1, the growth was 49.3%.
O=C(CN1C(=O)NC2NC(=O)NC21)N/N=C/c1cccc([N+](=O)[O-])c1 (stereo not given) showed a growth of 106%.
[2H]C([2H])([2H])Oc1ccc(/C=C/C(=O)/C=C(O)/C=C/c2ccc(OC([2H])([2H])[2H])c(OC([2H])([2H])[2H])c2)cc1OC([2H])([2H])[2H] showed a growth of 60.6%.
In the case of Cc1nn(C)c2ncnc(Nc3ccccc3Br)c12, the growth is reported as 95.9%.
COc1cc(NC(=O)c2cncnc2Nc2ccc3c(ccn3Cc3cccc(F)c3)c2)cc(OC)c1 was tested, and the growth was 19.8%.
C=C1CC[C@@H]2[C@](C)(COC(C)=O)[C@H](OC(C)=O)CC[C@@]2(C)[C@@H]1CC(Nc1ccc(S(=O)(=O)Nc2nccc(C)n2)cc1)C1=CCOC1=O (stereo not given in full) was tested, and the growth was -1.85% (active).
Compound Cc1nc2c(c(-c3ccccc3)n1)Cc1c(ccc3ccccc13)O2 has a growth of 97%.
With CCCc1cc(CCC)n2nc(N)nc2n1 the growth was 94.8%.
Compound Clc1ccc(C2=Nn3c(nnc3-c3cc(Cl)cc(Cl)c3Cl)SC2)cc1 has a growth of 26.7%.
CCN(CC)CCN1C(=O)c2c(c(C)c3c(oc4cc(OC)ccc43)c2C)C1=O showed a growth of 61.1%.
With O=C1c2cccnc2C(=O)c2c1c(C(=O)OCCCN1CCOCC1)c1ccccn21 the growth was 0.0972% (active).
CCCCN(CCC#N)C(N)=O gave a growth of 107%.
With O=C(OCC(O)(CO)C(=O)NC12CC3CC(CC(C3)C1)C2)c1ccc(Cl)cc1 (stereo not given) the growth was 83.8%.
With CC1(C)C2=C(C(=O)N1Cc1ccccc1)C(c1ccco1)N(C(=O)C1CCC1)CCN2 (stereo not given) the growth was 102%.
CN1CC(c2ccccc2)C(C(=O)c2ccc(Br)cc2)C12C(=O)Nc1ccccc12 (stereo not given) gave a growth of 92.1%.
With Nc1ncc(-c2ccc3ncnc(N4CCc5cc(F)c(Cl)cc54)c3c2)cn1 the growth was 17.3%.
Compound CCCCCN(CCCCC)CC(O)c1c(Cl)ccc2ccccc12 (stereo not given) has a growth of 54%.
CNC(=O)c1cc(Oc2ccc3nc(NC(=O)NC(C)C)sc3c2)ccn1 gave a growth of 40.7%.
With Nc1ccc(Cl)c2c(=O)c3ccccc3[nH]c12 the growth was 74.1%.
With CNC(=O)c1cc(Oc2cccc3nc(NC(=O)Nc4ccc(F)cc4F)ccc23)ccn1 the growth was 53.6%.
N#Cc1c(-c2ccc(F)cc2)cc(-c2cccc(Cl)c2)[nH]c1=O showed a growth of 88.3%.

— PubChem BioAssay (NCI)
